Assay results as given in PubChem BioAssay AID2551 (National Center for Advancing Translational Sciences (NCATS), 2010).
Among all 310,000 compounds or so, about 17,000 (5.5%) were called active. About 11% were inconclusive and are not listed. The call rests on the fitted dose curve; in most records, active means well fitted inhibition curve with a large enough effect; inconclusive means small, poorly fitted or top-dose-only effect, or effect the other way; inactive means no such curve, though single readings can be large or run the other way. The list comes from a sample in which actives are over-represented; it also holds similar structures and randomly drawn compounds.

molecular target: Nuclear receptor ROR-gamma (Mus musculus) (UniProt P51450); assay: qHTS for inhibitors of ROR gamma transcriptional activity; conditions: Drosophila S2 Gal4-RORgamma UAS-luciferase reporter, 20 h; series mostly up to 53.6 µM; further: nearly all actives have a fitted effect of over 60% in size
Outline: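 Using a luciferase readout, inhibitors were identified by reduced reporter activity in Drosophila cells coexpressing a copper-inducible Gal4–ROR gamma fusion and UAS-driven Photinus luciferase, incubated 20 hr after 700 uM copper sulfate.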
Potency means the concentration at half of the fitted maximal effect.

Nuclear receptor ROR-gamma (Mus musculus), sequence (P51450 whole entry, looked up, the tested form may be a part): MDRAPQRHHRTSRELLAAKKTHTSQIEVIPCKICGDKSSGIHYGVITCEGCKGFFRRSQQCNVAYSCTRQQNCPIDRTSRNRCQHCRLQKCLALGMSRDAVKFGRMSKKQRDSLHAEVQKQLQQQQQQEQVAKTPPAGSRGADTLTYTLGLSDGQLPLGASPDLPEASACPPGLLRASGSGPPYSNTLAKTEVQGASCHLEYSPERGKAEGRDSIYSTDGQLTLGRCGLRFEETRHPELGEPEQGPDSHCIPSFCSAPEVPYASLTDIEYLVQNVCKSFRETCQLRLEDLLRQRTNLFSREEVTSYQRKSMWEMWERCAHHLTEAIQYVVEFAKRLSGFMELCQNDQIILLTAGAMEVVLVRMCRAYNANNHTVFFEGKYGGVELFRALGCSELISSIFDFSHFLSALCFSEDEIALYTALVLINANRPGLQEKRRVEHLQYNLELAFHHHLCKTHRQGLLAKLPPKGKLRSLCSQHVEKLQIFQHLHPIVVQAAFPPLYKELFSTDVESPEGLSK

Potency, inactive:
Cc1cccc(CSc2nnc(NC(=O)CSc3nnc(C)s3)s2)c1
O=C(NCc1cccc(C(F)(F)F)c1)c1cccc(S(=O)(=O)N2CCN(Cc3ccccc3)CC2)c1
CCCOc1ccc(Cc2c(O)nc(N)[nH]c2=O)cc1C
COc1ccc(S(=O)(=O)N2CCC(C(=O)N3CCCC3)CC2)cc1C
COc1cccc(OCc2nnc3n2N=C(c2ccccc2)C(CC(=O)O)S3)c1 (centres undefined)
CCOc1ccc(C(C(=O)NCCOC)N(CCOC)C(=O)CCC(=O)Nc2ccccn2)cc1 (centres undefined)
O=S(=O)(Nc1ccccc1Br)c1cccs1
NC(=O)CN1CCCC1c1ccc2c(c1)OCCO2 (centres undefined)
O=C(CSc1ccc(-c2ccco2)nn1)Nc1cccc(F)c1
CCC1C(=O)NCCN1C(=O)c1ccc2nc(Cc3ccc(OC)cc3)oc2c1 (centres undefined)
CC1Cc2cc(/C(O)=C3\C(=O)C(=O)N(Cc4cccnc4)C3c3ccccc3F)ccc2O1 (centres undefined)
CN(C)CCN(Cc1ccccc1)S(=O)(=O)c1csc(C(N)=O)c1
COc1ccccc1/C=C/C(=O)NC1CC2CCC1C2 (centres undefined)
CC(=O)Nc1cccc(NC(=O)CSc2nccn2Cc2ccc(F)cc2)c1
Cc1ccc(N(CC(=O)NC2CCCCC2)C(=O)CCCC(=O)Nc2ccccn2)c(C)c1
Cc1cc(Nc2ccc(Cl)cc2)nc(N2CCOCC2)n1
Cc1sc2ncn(CC(=O)NCCCC(=O)N(C)Cc3ccccc3)c(=O)c2c1C
COCCCn1c(SCC(=O)NC2CCCC2)nnc1-c1ccccc1
CCOc1c(CNCc2ccc(C(=O)O)cc2)cccc1OC
COc1ccc(/C=C2\SC(=O)N(CCC(=O)NCCCn3ccnc3)C2=O)cc1
CCOC(=O)c1sc(NC(=O)c2sc(C)nc2C)nc1C
COc1cc(OC)cc(C(=O)Nc2ccc(S(=O)(=O)Nc3cc(C)on3)cc2)c1
Cc1cc(C(=O)NCCCc2ccccc2)no1
COc1ccccc1-c1sc2ccccc2c1-c1ccc(C(C)=O)cc1
CN(C)c1ccc(/C=N/Nc2cc(N3CCOCC3)nc(N3CCOCC3)n2)cc1
O=C(Cc1ccc(Br)cc1)N1CCN(c2ccccn2)CC1
COc1ccc(-c2noc(-c3cccc(OC)c3OC)n2)cc1OC
COc1ccc(NC(=O)CCCN2C(=O)C(c3ccccc3)Oc3cccnc32)cc1 (centres undefined)
CC(C)(C)c1ccc(C(=O)N2CCC(C(=O)N3CCCCC3)CC2)cc1
CCCNC(=O)CCc1c(C)nc2c(c(C)nn2-c2ccc(C)cc2)c1C
O=C(NC1CCN(C(=S)Nc2ccc(Cl)cc2)CC1)C1CCCCC1
Cn1cc(C(=O)c2ccc(Cl)cc2Cl)cc1C(=O)NN
O=C(CN1CCN(c2ccccc2)CC1)Nc1ccc(F)cc1
COc1cccc(CN(C)CC2CCCN(CCc3ccc(Cl)cc3)C2)c1OC (centres undefined)
CCOc1cc(NC(=S)NCCCN(C)C)c(OCC)cc1NC(=O)C1CC1
CC(NC(=O)CNC(=O)Cc1cccc2ccccc12)c1ccc(S(N)(=O)=O)cc1 (centres undefined)
C[C@H](NC(=O)C1CC(=O)N(c2ccc3c(c2)OCCO3)C1)C(=O)N1CCC(C(=O)O)CC1 (some centres undefined)
CN1CCN(C(=O)c2cnn(-c3ccccc3)c2NC(=O)c2ccc([N+](=O)[O-])cc2)CC1
COC(c1ccccc1)(c1ccccc1)C(Oc1nc(C)cc(C)n1)C(=O)O (centres undefined)
Cc1ccc(NS(=O)(=O)c2c(C)[nH]c(C)c2C(=O)N2CCCCC2)c(C)c1
Cc1ccnc(NS(=O)(=O)c2ccc(NC(=O)c3ccc(S(=O)(=O)N4CCOCC4)cc3)cc2)n1
Cc1c(CN2CC[C@@H](N3CCN(c4ccccn4)CC3)[C@H](O)C2)[nH]c2ccc(F)cc12
Cc1nn(C)c(Cl)c1CN1CCC(Oc2ccc(C(=O)N3CCCC3)cc2)CC1
COc1ccc(S(=O)(=O)N2CCOCC2)cc1C(=O)NC1CCCCC1
O=C(Cc1ccccc1F)NC1CCSc2ccccc21 (centres undefined)
NS(=O)(=O)c1ccc(NC(=S)Nc2ccc(Br)c(Cl)c2)cc1
CCOc1ccc(N/C(N)=N/c2nc(C)c(C)c(=O)[nH]2)cc1
COc1cc2c(C(=O)O)c(C)n(C)c2c2ccccc12
Cn1nc(-c2ccccc2)c2cc([N+](=O)[O-])ccc21
COc1cccc(C(=O)OCc2cc(=O)oc3c(C)c(C)ccc23)c1OC
COC(=O)Cn1c2ccc(C)cc2c2nc(C)sc21
CCCCNC(=O)C(=O)c1ccccc1NC(C)=O
COCC1CCN(C(=O)C2CCC(=O)N(Cc3cccc(C(F)(F)F)c3)C2)CC1 (centres undefined)
C#CC(C)(C)NC(=O)c1cnc(-c2ccccc2)nc1-c1ccccc1
Cc1cc(NS(=O)(=O)c2ccc(NC(=O)c3cccnc3)cc2)nc(C)n1
O=C(CCN1C(=O)[C@H]2CC=CC[C@H]2C1=O)NCc1nc(-c2ccccc2)no1
CC(=O)COc1ccc2c(-c3ccccc3)cc(=O)oc2c1
O=C(CCc1n[nH]c(=O)[nH]c1=O)N/N=C/c1ccc(Br)o1
CCCCCC(O)(CCN1CCCCC1)c1ccccc1 (centres undefined)
COc1cc(/C=N/Nc2ccc(C)cc2)cc(Br)c1O
CCCCC(=O)Nc1cc(C)c2c(=O)oc3ccccc3c2n1
COc1ccccc1CNc1ccnc(-c2c(C)noc2C)n1
Cc1ccnc(NC(=O)c2ccco2)n1
O=C(NCc1nnc(SCC(=O)N2CCCCCC2)o1)c1ccc(F)cc1
CCc1cccc(C)c1NS(=O)(=O)c1cc(Br)cnc1N
COc1ccc(C2c3[nH]c4ccccc4c3C[C@H]3C(=O)N(CC(C)C)CC(=O)N23)c(OC)c1 (some centres undefined)
COc1ccc(N(C(=O)c2snc(C(N)=O)c2N)C(C(=O)NC2CCCC2)c2ccco2)cc1OC (centres undefined)
COc1ccc(-c2nc(SCC(=O)N3CCCC3)n[nH]2)cc1
Cc1ccc(-n2c(C)cc(/C=N\NC(=O)CC(=O)NC(C)C)c2C)cc1
COc1ccc(NC(=O)C2CCN(S(=O)(=O)c3ccc4[nH]c(=O)oc4c3)CC2)c(OC)c1
Cc1cc(Oc2ccccc2)nc(N2CCOCC2)n1
COCCn1cnc2c1c(=O)n(Cc1ccc(Br)cc1)c(=O)n2Cc1ccccc1
O=C(c1ccc(OC2CCN(C/C=C/c3ccc(F)cc3)CC2)cc1)N1CCCCC1
Cc1cc(C)cc(NC(=O)C2CCCN(S(=O)(=O)c3ccc4[nH]c(=O)ccc4c3)C2)c1 (centres undefined)
Cc1cc(=O)oc(C)c1C(=O)N1CCCCC1
CC(=O)Nc1cccc([N+](=O)[O-])c1
COC(=O)c1ccc(OC(=O)c2cnccn2)cc1
Cc1ccc(-n2c(SCC(=O)NCCC3=CCCCC3)nc3n[nH]c(C)c3c2=N)cc1Cl
Cn1c(=O)c(-c2ccccc2)nc2cnc(N3CCNCC3)nc21
COc1ccc(CN2CCNC(=O)C2CC(=O)NCc2cn[nH]c2-c2ccccc2)c(F)c1 (centres undefined)
C/C(=N\NC(N)=S)c1ccncc1
COc1ccc(C(=O)NCc2nnc(SCC(=O)Nc3cccc(OC)c3)o2)cc1
O=C(CCC(=O)N/N=C/c1ccc(Br)o1)N/N=C/c1ccc(Br)o1
Cn1c(C(=O)N2CCCC(C(=O)NCc3ccccc3)C2)cc2sccc21 (centres undefined)
CC1CCN(C(=O)c2ccccc2NC(=O)Cc2ccccc2)CC1
O=C(COC(=O)c1ccc(F)cc1)Nc1nc2ccc([N+](=O)[O-])cc2s1
CC1CC(C)CN(C(=O)CCNC(=O)Cn2cnc3ccccc3c2=O)C1 (centres undefined)
COc1ccc(CSc2nnnn2-c2ccc(O)cc2)cc1F
CCCCN(C)CCCNC(=O)c1cc(-c2cccs2)nc2ccccc12

Potency, active:
COc1cc(C(=O)NCc2nnc(SCC(=O)Nc3nc4ccc(C)cc4s3)o2)cc(OC)c1OC 2.51 µM
N#C/C(=C(/O)COC(=O)COc1ccc(Cl)cc1)c1nc2ccccc2[nH]1 8.91 µM
COc1ccc(/C=C/C2=CC(C)(C)NC(=S)N2)c(OC)c1 1.26 µM
Cc1oc2c(c1C(=O)N1CCOCC1)C(=O)c1ccccc1C2=O 3.98 µM
COc1cc(/C=N/O)cc(Br)c1OS(=O)(=O)c1ccc(C)cc1 14.1 µM
C=CCn1c(CCNC(=O)c2cccs2)n[nH]c1=S 17.8 µM
O=C(Nc1ccc(Cl)cn1)c1ccc2c(c1)OCCO2 8.91 µM
C=C(C)CNC(=S)/N=c1\scc(C)n1CC 7.94 µM
COc1ccc(C(=O)NC(=S)NNC(=O)c2c(-c3ccccc3)noc2C)cc1 6.31 µM
COc1ccc(/C=C2/S/C(=N/N=C3\CC4CCC3(C)C4(C)C)NC2=O)cc1 (centres undefined) 10 µM
CC(C)c1ccc(N2CCN(C(=O)c3ccccc3NC(=O)/C=C(\C(=O)O)c3ccccc3)CC2)cc1 3.16 µM
Cc1ccc(-n2cc(CN(C)Cc3nccn3C)c(-c3cccc(C)c3)n2)cc1 7.94 µM
O=C1/C(=C\c2ccsc2)NC(=S)N1c1ccccc1 7.08 µM
COc1ccc(N2C(=O)CC(Sc3n[nH]c(-c4ccc(C)cc4)n3)C2=O)cc1 (centres undefined) 20 µM
CN(C)c1nc(=Nc2cccc(Cl)c2)ss1 0.398 µM
COc1cc(SC#N)ccc1N=Cc1c(C)[nH]n(-c2ccc(C)cc2)c1=O 6.31 µM
O=C(NNc1ccccn1)c1ccc(Cl)nc1 12.6 µM
O=C(/C=C/c1ccco1)NC(=S)N1CCCCC1 3.98 µM
CCOc1ccc(C(=O)NC(=S)Nc2ccc(N3CCOCC3)c(Cl)c2)cc1[N+](=O)[O-] 3.16 µM
O=C(N/N=C/c1ccc(OCc2ccccc2)cc1)c1ccc(O)cc1 8.91 µM
